# Source: PubChem (National Center for Advancing Translational Sciences (NCATS))
# PNC inhibitor: inhibitors of perinucleolar compartment assembly; AID 2417; activity change (PNC), negative = inhibition, % at 10 µM; PC3M PTB-GFP, PNC prevalence imaging, 16 h; stronger effect = lower value; 140,000 compounds, 3.1% hits;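 active = readout at or below -70, meaning at least 70% loss of cells showing the perinucleolar compartment, a nuclear body marking cancer cells; inconclusive = readout between -30 and a set limit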;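 also: plate controls were DMSO wells for no effect and camptothecin positive control wells for full effect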
#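 Compounds are pinned in duplicate onto adhered PC3M cells stably expressing GFP-tagged PTB and incubated 16 h at 37 C. Cells are then fixed, nuclei stained with Hoechst, and PNC-positive cells counted.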
# ALOX12 inhib: 12-hLO (ALOX12) enzyme inhibition; Potency, µM (series often up to 57.1 µM), inactives show at the top dose activity change, negative = inhibition, actives largely listed as inhibitors; 150,000 compounds, 0.12% hits; purified 12-hLO, xylenol orange hydroperoxide absorbance; AID 1452; P18054; also: potency is read from the fitted curve at half-maximal effect; nearly all actives have a fitted effect of over 55% in size
# Target sequence (P18054 whole entry, looked up): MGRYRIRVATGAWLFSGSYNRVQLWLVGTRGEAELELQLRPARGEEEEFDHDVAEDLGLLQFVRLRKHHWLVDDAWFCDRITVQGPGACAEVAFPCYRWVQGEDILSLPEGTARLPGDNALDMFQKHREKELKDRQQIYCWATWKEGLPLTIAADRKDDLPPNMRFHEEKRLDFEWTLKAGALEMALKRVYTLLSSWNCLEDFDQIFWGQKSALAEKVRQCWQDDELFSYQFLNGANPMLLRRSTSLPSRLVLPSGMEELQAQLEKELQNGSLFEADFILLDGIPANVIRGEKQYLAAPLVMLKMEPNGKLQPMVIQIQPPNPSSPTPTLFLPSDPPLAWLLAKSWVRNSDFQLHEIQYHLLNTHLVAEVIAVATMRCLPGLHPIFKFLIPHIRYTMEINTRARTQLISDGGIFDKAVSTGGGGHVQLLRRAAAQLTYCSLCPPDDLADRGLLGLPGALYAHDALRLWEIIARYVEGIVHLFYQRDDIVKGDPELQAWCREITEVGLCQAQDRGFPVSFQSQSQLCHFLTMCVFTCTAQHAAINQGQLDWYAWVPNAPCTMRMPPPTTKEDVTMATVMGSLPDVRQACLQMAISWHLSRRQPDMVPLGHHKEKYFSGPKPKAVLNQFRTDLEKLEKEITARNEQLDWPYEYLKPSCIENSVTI
#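 Xylenol orange chromogenic assay: hydroperoxide from 12hLO oxidises Fe(II), giving red-shifted Fe(III)-XO absorbance. Conditions: 150 nM enzyme, 40 uM arachidonic acid, 25 mM Hepes pH 7.0, 0.01% Triton X-100, 30 min, room temperature.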
# 15-hLO-2 inh: inhibitors of human 15-lipoxygenase 2 (ALOX15B). O15296. purified 15hLO-2, xylenol orange hydroperoxide absorbance. Potency, µM (top dose mostly 57.1 µM), inactives show at the highest dose activity change, negative = inhibition, hits mostly inhibitors. 110,000 compounds, 0.56% hits; also: potency is read from the fitted curve at half-maximal effect; nearly all actives have a fitted effect of over 60% in size
#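 Screening format was qHTS against 50 nM purified 15hLO-2 in Hepes pH 7.5 with detergent. Activity follows hydroperoxide formation from 45 uM arachidonic acid, measured as 573:405 nm absorbance ratio of the ferric-xylenol orange complex.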
# * hit, by the source's call; ? = inconclusive; · = no result shown; [ ] = another dose, or the depositor's remark. Rows were chosen to be rich in hits. Some 3.2% of all compounds tested hit in one or more screens of this group. Unless noted, calls follow the shape of the dose curve; as a rule, active = well fitted curve in the direction sought with a large enough effect; inconclusive = small, poorly fitted or top-dose-only effect, or another doubt; inactive = no such curve, though single readings can be large; an effect the other way counts as inactive or inconclusive. Unless noted, % is scaled to controls: 0 for no effect and ±100 for the full control effect.
SMILES,PNC inhibitor,ALOX12 inhib,15-hLO-2 inh
O=C(c1csc2c1CCCCC2)N1CCC2(CC1)OCCO2,?,-5.3%,11.2%
CC(=O)[C@@H]1CC[C@H]2[C@H]3CC[C@H]4C[C@@H](O)CC[C@]4(C)[C@@H]3CC[C@]12C,·,-2.9%,-11.3%
C=C/C(=C/C(=O)C[C@H](C)C[C@@H](C)CC[C@H](O)[C@H](C)C(=O)C[C@@H](O)[C@H](C)[C@@H](C)OC(=O)C[C@@H](O)C1=C(C)C(=O)OC1=O)CC,·,2.1%[0.00818 µM],?
CCC12CN3CCN(CC(C3)C1O)C2 (stereo unspecified),-15.9,4.1%,·
O=C(COc1ccc(Cl)cc1)NC1CN2CCC1CC2 (stereo unspecified),-1.4,-3.5%,6.4%
C[C@]1(O)CC[C@H]2[C@@H]3[C@@H](O)CC4=CC(=O)CC[C@@]4(C)[C@H]3CC[C@]21C,·,3.7%[11.4 µM],-6.6%[11.4 µM]
C#CCN[C@@H](C)Cc1ccccc1,·,-1.7%,-4.5%
COc1cc(/C=C/[N+](=O)[O-])ccc1O,-83.7*,-20.1%,·
CCOc1cc(C=O)ccc1O,·,-1.3%,-8.6%
CC(C)C[C@H](NP(=O)(O)O[C@@H]1O[C@@H](C)[C@@H](O)[C@@H](O)[C@H]1O)C(=O)N[C@@H](Cc1c[nH]c2ccccc12)C(=O)O,·,2.0%,4.6%
CC(C)c1ccc(C(O)(C(=O)O)c2ccc(C(C)C)cc2)cc1,·,0.4%[11.4 µM],-2.7%[11.4 µM]
CCCC[N+]1(C)[C@@H]2CC(OC(=O)[C@@H](CO)c3ccccc3)C[C@H]1[C@H]1O[C@H]12 (stereo partly specified),·,-2.8%,-9.1%
Cc1cc(NC(=O)CCC(=O)N2CCC3(CC2)OCCO3)no1,-84.0*,0.1%,-3.6%
O=P(O)(O)CCP(=O)(O)O,·,1.4%[11.4 µM],-3.2%[11.4 µM]
CC(C)=CCC12CN3CCN(CC(C3)C1=O)C2,-87.8*,1.6%,-4.9%
O=C(O)CSCC(=O)O,·,-3.6%[11.4 µM],-0.8%[11.4 µM]
O=C(c1cc2c(s1)CCCC2)N1CCC2(CC1)OCCO2,-26.4,0.8%,7.94µM*
C=C(C)c1cccc(C(C)(C)NC(=O)NC2CN3CCC2CC3)c1 (stereo unspecified),-93.6*,-5.7%,23.2%
COc1ccc(CNCC(=O)N2CCC3(CC2)OCCO3)cc1,-13.0,-6.2%,-13.2%
